Calls of active or inactive are those of the source.
Assay: small-molecule microarray binders of probe aXIP, primary screen, biochemical, NeuroSMM set, 635/667 nm fluorescence (AID 1119);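 also: probe is the protein aXip251-270 applied at 1 µg/mL to compound-printed slides; binding of probe to printed compounds measured as 667 nm fluorescence plus signal to noise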
Conditions: higher = more signal, called active from +8 up or from −8 down
For `COC(=O)C(CC#Cc1ccc2c(c1)[C@]1(C(=O)N2)[C@H](C(=O)N2CCCCCCC2)[C@H]2C(=O)O[C@H](c3ccccc3)[C@H](c3ccccc3)N2[C@@H]1c1ccc(OCCO)cc1)C(=O)OC`, the composite Z-score was 10.3 (active). In the case of `C=CC[C@H](OC(=O)Nc1ccc(SC)cc1)c1ccc(O)c(F)c1`, the composite Z-score is reported as 0.514 (inactive). For `Cc1cccc([C@H]2C[C@H]3C(Br)=C[C@@]2(CO)C(=O)[C@]32CO2)c1`, the composite Z-score was -0.288 (inactive). In the case of `C=C(CCCC)C(=O)CC[C@H](OC(=O)c1ccccc1-c1ccccc1C(=O)O)c1cccc(OCCO)c1`, the composite Z-score is reported as -0.634 (inactive).

Assay: small-molecule binders of probe aNOTCH3, primary screen, biochemical, small-molecule microarray, 635/667 nm fluorescence (AID 1120);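 also: probe is a biotin-tagged antibody raised against NOTCH3 rather than NOTCH3 protein; score merges spot fluorescence near 667 nm with spot signal to noise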
Conditions: higher = more signal
`CCOC(=O)C1=CC[C@@H](c2ccccc2)N(S(=O)(=O)c2ccc(C)cc2)[C@@H]1C#N` showed a composite z-score of 0.0112. With `C=CCN1C(=O)[C@]2(O[C@H](CCO)[C@@H]([Si](C)(C)c3ccc(OC)cc3)[C@@H]2C)c2cc(N3C(=O)c4ccccc4Oc4ccccc43)ccc21` the composite z-score was -0.0328. With `C=CCOC(=O)[C@H]1[C@@H]2C(=O)O[C@@H](c3ccccc3)[C@@H](c3ccccc3)N2[C@@H](c2ccc(OCCOC(=O)[C@H]3C[C@H]4C(=O)NCC(=O)N4[C@H]3c3ccc(O)cc3)cc2)[C@]12C(=O)Nc1ccccc12` the composite z-score was 0.948. Work on `C=CCOC(=O)[C@H]1[C@@H]2C(=O)O[C@@H](c3ccccc3)[C@@H](c3ccccc3)N2[C@@H](c2ccc(OCCOC(=O)[C@@H]3C[C@@H]4C(=O)N[C@@H](Cc5ccccc5)C(=O)N4[C@@H]3c3ccc(O)cc3)cc2)[C@]12C(=O)Nc1ccc(I)cc12` yielded a composite z-score of 0.698. Work on `CC(C)[Si](C#Cc1ccccc1)(O[C@H](c1ccccc1)c1cn(Cc2ccccc2)nn1)C(C)C` yielded a composite z-score of -0.127. Molecule `O=C(NCCN1CCOCC1)[C@@H]1c2ccccc2C(=O)N(CC23CC4CC(CC(C4)C2)C3)[C@H]1c1ccc(CO)cc1` has a composite z-score of 0.216. In the case of `O=C1O[C@@H](c2ccccc2)[C@@H](c2ccccc2)N2[C@@H](c3ccccc3OCCO)[C@]3(C(=O)Nc4ccc(C#CC5(O)CCCCCC5)cc43)[C@@H](C(=O)N3CCCCCCC3)[C@H]12`, the composite z-score is reported as 2.33. `CCOC(=O)C[C@H]1[C@H](OC(=O)c2ccc(-c3ccccc3)cc2)[C@@H](NC(=O)C2CCCCC2)c2cc(OCCCO)ccc2N1C(=O)Cc1ccc(OC)cc1` gave a composite z-score of -0.0362. `C=CCC(OC(C)=O)[C@@H]1[C@@H](N(Cc2cccc3ccccc23)C(=O)c2ccc(C)cc2)c2cc(OCCCO)ccc2N1C(=O)Cc1ccc2ccccc2c1` (stereo not given in full) gave a composite z-score of -0.0044. Molecule `COC(=O)C1(CC(C)C)C=C2C(=C(C)C(=O)C2C)CN1` (stereo not given) has a composite z-score of 0.786. With `COC(=O)[C@@]1(Cc2ccc(F)cc2)[C@H]2c3cc(C(=O)N4CCCC4)n(C[C@H](O)CO)c3C[C@H]2CN1C(=O)c1ccccc1` the composite z-score was 0.591. With `COC(=O)C(CC#Cc1ccc2c(c1)[C@]1(C(=O)N2)[C@H](C(=O)NC[C@H](O)c2ccccc2)[C@H]2C(=O)O[C@H](c3ccccc3)[C@H](c3ccccc3)N2[C@@H]1c1ccc(O)cc1)C(=O)OC` the composite z-score was -0.0932. With `CC(C)c1ccc(NN2C(C(O)C3CCCCC3)C=CC3C(=O)N(c4ccccc4)C(=O)C32)cc1` (stereo not given) the composite z-score was 0.286. Work on `CN(C)C(=O)[C@]1(CCS(=O)(=O)c2ccccc2)N=C(c2ccc(OCCCO)cc2)O[C@@H]1c1ccccc1CN=[N+]=[N-]` yielded a composite z-score of 0.0743. `COc1ccc(C(=O)Nc2cccc(CN3C(=O)[C@]4(O[C@H](CC(=O)N(CCO)Cc5ccccc5)[C@@H]([Si](C)(C)c5ccc(OC)cc5)[C@@H]4C)c4ccccc43)c2)cc1` showed a composite z-score of 0.0141. In the case of `C=CCNC(=O)[C@@H]1[C@H]2C(=O)O[C@H](c3ccccc3)[C@H](c3ccccc3)N2[C@H](c2ccc(O)cc2)[C@@]12C(=O)N(C(=O)OCCOC)c1ccc(C#CCC(C(=O)OC)C(=O)OC)cc12`, the composite z-score is reported as 0.0813. Work on `C=CCNC(=O)[C@H]1[C@@H]2C(=O)O[C@@H](c3ccccc3)[C@@H](c3ccccc3)N2[C@@H](c2ccc(OCCO)cc2)[C@]12C(=O)N(C(=O)OCCOC)c1ccc(C#CCNC(N)=O)cc12` yielded a composite z-score of 0.0927. `COC(=O)[C@@]1(Cc2ccc(OC)cc2)[C@@H]2[C@@H](CC(=O)[C@H]2CC(=O)C(=O)N(C)C)CN1C(=O)c1ccccc1` gave a composite z-score of 1.52. For `CC(C)N1C(=O)[C@@]2(Cc3ccccc31)c1ccccc1C(=O)N(Cc1ccccc1C(F)(F)F)[C@H]2c1ccc(CO)cc1`, the composite z-score was -0.374. Molecule `COc1ccc(C#Cc2ccc3c(c2)[C@]2(C(=O)N3)[C@H](c3ccccc3OCCO)N3[C@H](c4ccccc4)[C@H](c4ccccc4)OC(=O)[C@H]3[C@@H]2C(=O)NC[C@H](O)c2ccccc2)cc1` has a composite z-score of 0.11. Molecule `O=C1O[C@H](c2ccccc2)[C@H](c2ccccc2)N2[C@H]1[C@@H](C(=O)O)[C@]1(C(=O)Nc3ccccc31)[C@H]2c1ccc(OCCO)cc1` has a composite z-score of 0.0576. In the case of `Cc1ccc(S[C@]2(C(=O)NCCN3CCOCC3)CC(=O)N(C(C)C)[C@@H]2c2ccc(CO)cc2I)cc1`, the composite z-score is reported as -0.0111. With `COc1ccc([Si](C)(C)[C@H]2[C@H](CC(=O)N(CCO)Cc3ccccc3)O[C@@]3(C(=O)N(c4ccccc4)c4ccccc43)[C@@H]2C)cc1` the composite z-score was 0.123. `CN1C(=O)C2C=CC(C(O)c3ccc(I)cc3)N(N(c3ccccc3)c3ccccc3)C2C1=O` (stereo not given) gave a composite z-score of -0.0328. `C=CCC(OC(C)=O)[C@@H]1[C@@H](N(Cc2ccc(-c3ccccc3)cc2)C(=O)Cc2ccc(OC)cc2)c2cc(OCCCO)ccc2N1C(=O)Cc1ccc(OC)cc1` (stereo not given in full) gave a composite z-score of 0.464. Work on `Cc1ccc(S[C@]2(C(=O)NC(C)C)CC(=O)N(Cc3ccccc3)[C@@H]2c2ccc(CO)cc2)cc1` yielded a composite z-score of -0.333. `C=CCNC(=O)[C@H]1[C@@H]2C(=O)O[C@@H](c3ccccc3)[C@@H](c3ccccc3)N2[C@@H](c2ccc(OCCO)cc2)[C@]12C(=O)N(C(=O)OCCOC)c1ccc(C#CCC(C(=O)OC)C(=O)OC)cc12` gave a composite z-score of 0.327. In the case of `CCCCCN1CC=CC23O[C@@H]4/C=C\CCCOC(=O)C4[C@H]2C(=O)N(CCO)[C@@H]3C1=O` (stereo not given in full), the composite z-score is reported as -0.18. `CN1C2C=C(c3ccc(CO)cc3)C(C3C(=O)N(C(N)=O)C(=O)C32)C1C1CC1` (stereo not given) gave a composite z-score of -0.206. In the case of `Cc1ccc(S(=O)(=O)N2[C@@H](c3ccccc3)C(C(=O)O)=C[C@H]2C(C)(C)C)cc1`, the composite z-score is reported as 0.178. `C=C(C(=O)CC[C@@H](OC(=O)c1ccccc1-c1ccccc1C(=O)O)c1ccc(CO)o1)C(C)C` showed a composite z-score of -0.0858. `COC(=O)[C@@]1(Cc2ccc(F)cc2)[C@@H]2C(=CC(=O)[C@H]2CC(=O)C(=O)N2CCCC2)CN1C(=O)c1ccccc1` gave a composite z-score of 1.24. Work on `COC(=O)C(CC#Cc1ccc2c(c1)[C@]1(C(=O)N2)[C@H](C(=O)N2CCCCCCC2)[C@H]2C(=O)O[C@H](c3ccccc3)[C@H](c3ccccc3)N2[C@@H]1c1ccc(OCCO)cc1)C(=O)OC` yielded a composite z-score of 2.18. Work on `C=CC[C@H](OC(=O)Nc1ccc(SC)cc1)c1ccc(O)c(F)c1` yielded a composite z-score of -0.246. Molecule `Cc1cccc([C@H]2C[C@H]3C(Br)=C[C@@]2(CO)C(=O)[C@]32CO2)c1` has a composite z-score of -0.108. `C=C(CCCC)C(=O)CC[C@H](OC(=O)c1ccccc1-c1ccccc1C(=O)O)c1cccc(OCCO)c1` gave a composite z-score of -0.161.

— PubChem BioAssay
